For twelve compounds, z-score and composite z-score results are on record in PubChem BioAssay.

The source made the active and inactive calls. Unless noted, no rule for the calls is given here.

A short description of experiment [1]: resazurin metabolic signal in HepG2 cells – cell-based, resazurin fluorescence, 24 h, PK04 Diversity Set, profiling panel (AID 1172). Also: test concentration not given here. As to conditions: HepG2 viability, higher = more signal. On the technique in general: Alamar Blue is a resazurin reagent that responds to reducing activity.
Experiment [2] in a line: budding yeast growth changes without added modifier – OD600, strain BY4716, 24 h, basal condition, primary screen (AID 1173). As to conditions: S. cerevisiae BY4716 growth, OD600, 24 h; higher = more signal, called active from +8 up or from −8 down.
A short description of experiment [3]: viability profiling in MM1S myeloma cells – cell-based, resazurin fluorescence, basal, 24 h, PK04 Diversity Set, profiling panel (AID 1174).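 Also: MM1S multiple myeloma cell line; test concentration not given here.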 Particulars: higher = more signal, called active from +8 up or from −8 down.
The target in experiment [4] is Dihydroorotate dehydrogenase (quinone), mitochondrial (Plasmodium falciparum (isolate 3D7)) (UniProt Q08210). As to the kind of experiment: inhibition of P. falciparum DHODH – biochemical, C-terminal His tag, absorbance 600 nm, primary screen (AID 1175).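 Also: recombinant parasite enzyme with a five histidine tag at its C terminus; test concentration not given here.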 As to conditions: PfDHODH enzyme, DCIP absorbance 600 nm; higher = more signal, called active from +8 up or from −8 down.
Chain of Dihydroorotate dehydrogenase (quinone), mitochondrial (Plasmodium falciparum (isolate 3D7)) (Q08210 whole entry, looked up): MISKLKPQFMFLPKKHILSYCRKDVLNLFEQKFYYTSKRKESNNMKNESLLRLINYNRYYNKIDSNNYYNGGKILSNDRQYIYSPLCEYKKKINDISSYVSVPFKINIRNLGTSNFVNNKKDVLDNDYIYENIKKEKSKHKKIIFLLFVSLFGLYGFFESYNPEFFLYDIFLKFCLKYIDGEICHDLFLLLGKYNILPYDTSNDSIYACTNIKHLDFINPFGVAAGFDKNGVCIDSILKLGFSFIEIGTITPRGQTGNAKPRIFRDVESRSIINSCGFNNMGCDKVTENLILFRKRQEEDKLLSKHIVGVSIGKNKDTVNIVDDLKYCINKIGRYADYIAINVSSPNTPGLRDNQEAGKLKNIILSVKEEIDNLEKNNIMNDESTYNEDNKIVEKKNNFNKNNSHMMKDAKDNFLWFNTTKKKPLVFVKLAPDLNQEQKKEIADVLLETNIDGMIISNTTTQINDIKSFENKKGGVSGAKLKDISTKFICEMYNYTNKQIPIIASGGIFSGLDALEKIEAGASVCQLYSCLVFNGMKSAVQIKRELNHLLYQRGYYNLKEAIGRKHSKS

Experiment [5] in a line: inhibition of PAO1 biofilm formation – strain PAO1, LB-PBS medium, absorbance 600 nm, primary screen (AID 1176). Also: test concentration not given here. As to conditions: P. aeruginosa PAO1 growth/biofilm, A600, 12 h; higher = more signal.
Experiment [6] is described as follows: growth modulation of vineyard yeast isolate – strain RM11-1a, OD600, basal, 24 h, primary screen (AID 1177).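 Also: cultures grown under basal conditions with no added stressor; test concentration not given here.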 As to conditions: S. cerevisiae RM11-1a growth, OD600, 24 h; higher = more signal, called active from +8 up or from −8 down.
Experiment [7] is described as follows: growth of efflux-deficient E. coli DRC39 – strain DRC39, OD650, 24 h, E. coli filamentation inducers, primary screen (AID 1178).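 Also: growth measured as culture turbidity by optical density at 650 nm; test concentration not given here.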 As to conditions: E. coli DRC39 acrAB, higher = more signal, called active from +8 up or from −8 down.
Experiment [8] is described as follows: growth of efflux-deficient E. coli DRC39 – strain DRC39, OD650, 48 h, E. coli filamentation inducers, primary screen (AID 1179).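 Also: screen aims at cell division blockers that make cells filament.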 Particulars: E. coli DRC39 delta-acrAB growth, higher = more signal, called active from +8 up or from −8 down.
A short description of experiment [9]: viability profiling in RPMI8226 myeloma cells – cell-based, resazurin fluorescence, basal, 24 h, PK04 Diversity Set, profiling panel (AID 1180).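 Also: RPMI8826 multiple myeloma cell line at 5000 cells per well; test concentration not given here.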 Particulars: higher = more signal.
In experiment [10] the target is E3 ubiquitin-protein ligase XIAP (Homo sapiens) (UniProt P98170). As to the kind of experiment: small molecules binding XIAP protein – biophysical, small-molecule microarray, fluorescence 635 nm, primary screen (AID 1181).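 Also: score merges 667 nm emission and signal to noise over triplicate slides.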 Particulars: higher = more signal.
Chain of E3 ubiquitin-protein ligase XIAP (Homo sapiens) (P98170 whole entry, looked up): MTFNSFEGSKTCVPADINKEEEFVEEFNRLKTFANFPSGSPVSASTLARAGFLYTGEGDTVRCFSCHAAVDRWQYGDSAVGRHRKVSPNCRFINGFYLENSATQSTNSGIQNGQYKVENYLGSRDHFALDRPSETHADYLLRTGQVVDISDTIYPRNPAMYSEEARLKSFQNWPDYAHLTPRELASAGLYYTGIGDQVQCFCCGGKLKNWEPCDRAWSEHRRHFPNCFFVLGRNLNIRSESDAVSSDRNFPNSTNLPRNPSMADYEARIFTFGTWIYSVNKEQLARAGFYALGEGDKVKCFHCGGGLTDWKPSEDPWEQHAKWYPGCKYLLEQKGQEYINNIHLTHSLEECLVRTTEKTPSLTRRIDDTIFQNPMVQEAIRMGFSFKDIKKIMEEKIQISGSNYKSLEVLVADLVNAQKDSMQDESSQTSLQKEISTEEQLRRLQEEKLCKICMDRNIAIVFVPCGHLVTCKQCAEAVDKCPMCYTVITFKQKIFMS

On to `CN1C(=O)C2C=CC(C(O)C3CC=CCC3)N(NC(=O)OC(C)(C)C)C2C1=O` (stereo not given), for which the z-score in [1] was -1.53; in experiment [2] it was -0.0428 (inactive); in experiment [3], -0.784 (inactive); in experiment [5] it was 0.503 (inactive); in experiment [6], -0.0874 (inactive); in [7], -0.791 (inactive). Besides, the z-score in experiment [8] was -0.688 (inactive); in [9], -1. For the same compound, the values for the composite z-score in experiment [4] and in experiment [10] were 0.123 (inactive) and 0.579, respectively.

With `O=C1OCCC/C=C\[C@H]2OC34C=CCN(Cn5nnc6ccccc65)C(=O)[C@H]3N(CCCCCCO)C(=O)[C@@H]4C12` (stereo not given in full), the z-score is 1.14 in experiment [1]; -1.45 (inactive) in experiment [2]; 0.651 (inactive) in experiment [3]; 1.07 (inactive) in experiment [5]; -1.16 (inactive) in experiment [6]; 1.09 (inactive) in [7]. The figures for the z-score in experiment [8] and in experiment [9] were 1.18 (inactive) and 0.598, respectively. In addition, the composite z-score in experiment [4] was -0.332 (inactive); in experiment [10] it was -0.203.

Turning to `O=C1C2C=CC(C(O)C3CCCCC3)N(Nc3ccc([N+](=O)[O-])cc3)C2C(=O)N1c1ccccc1` (stereo not given), the z-score in [1] is -1.13; in experiment [2], 0.581 (inactive); in experiment [3], -0.772 (inactive); in experiment [5] it was 0.409 (inactive); in [6], 1.09 (inactive); in [7] it was -0.915 (inactive). Besides, the z-score in experiment [8] was -1.96 (inactive); in experiment [9] it was -0.675. Further, the results for the composite z-score in experiment [4] and in experiment [10] were 1.14 (inactive) and 0.242, respectively.

Take `O=C(C1N=C(c2ccc(OCCCO)cc2)N(c2ccccc2)O1)N1CCOCC1` (stereo not given): the z-score in experiment [1] is 0.55; in [2], -1.3 (inactive); in [3], 0.466 (inactive); in [5], -0.91 (inactive); in [6] it was -1 (inactive); in experiment [7], 1.42 (inactive). Moreover, the z-score was 1.92 (inactive) in experiment [8] and 2.12 in [9]. Further, the composite z-score is -1.09 (inactive) in [4] and -0.163 in experiment [10].

On to `COCCOC(=O)N1C(=O)[C@@]2(c3cc(C#CC4=CCCCC4)ccc31)[C@H](C(=O)Nc1nc3ccccc3s1)[C@H]1C(=O)O[C@H](c3ccccc3)[C@H](c3ccccc3)N1[C@@H]2c1ccccc1OCCO`, for which the z-score in experiment [1] is 0.444; in [2] it was 0.794 (inactive); in [3] it was -0.386 (inactive); in experiment [5], 1.16 (inactive); in experiment [6], 1.99 (inactive); in experiment [7], -0.653 (inactive). Further, the z-score in [8] was -0.883 (inactive); in experiment [9] it was -0.575. In addition, the figures for the composite z-score in experiment [4] and in experiment [10] were 1.37 (inactive) and -0.05, respectively.

`O=C1O[C@H](c2ccccc2)[C@H](c2ccccc2)N2[C@H]1[C@@H](C(=O)NC[C@H](O)c1ccccc1)[C@]1(C(=O)Nc3ccccc31)[C@H]2c1ccc(OCCO)cc1`: the z-score is 0.293 in experiment [1]; 1.3 (inactive) in experiment [2]; -2.05 (inactive) in experiment [3]; 4.04 (inactive) in [5]; 3.05 (inactive) in [6]; 0.0797 (inactive) in experiment [7]. In addition, the z-score in experiment [8] was 0.0403 (inactive); in experiment [9] it was -3.16. Moreover, the composite z-score in experiment [4] is 0.0379 (inactive); in experiment [10] it was -0.0272.

For the compound `[N-]=[N+]=Nc1ccccc1C[C@@]1(C(=O)NCCN2CCOCC2)N=C(c2ccc(OCCCO)cc2)O[C@@H]1c1ccccc1`, the z-score in experiment [1] was -0.139; in experiment [2], -4.41 (inactive); in experiment [3], -0.599 (inactive); in experiment [5], -0.347 (inactive); in experiment [6], -0.0653 (inactive); in experiment [7], 0.655 (inactive). The z-score was 0.745 (inactive) in experiment [8] and -0.125 in [9]. Moreover, the composite z-score in [4] is 0.842 (inactive); in [10] it was 0.0831.

Regarding `CN(C)C(=O)[C@@]1(Cc2ccccc2CN=[N+]=[N-])N=C(c2ccc(OCCCO)cc2)O[C@H]1c1ccccc1`, the z-score was 0.0128 in experiment [1]; 1.11 (inactive) in experiment [2]; -1.82 (inactive) in experiment [3]; 0.41 (inactive) in experiment [5]; 1.39 (inactive) in [6]; 0.316 (inactive) in [7]. The z-score in experiment [8] is 0.0743 (inactive); in experiment [9], -3.38. Also, the results for the composite z-score in experiment [4] and in experiment [10] were 1.12 (inactive) and -0.0118, respectively.

As for `OC([C@@H]1CC(c2ccccc2)=NO1)[C@H]1CC(c2ccccc2)=NO1` (stereo not given in full), the z-score is 0.447 in [1]; -1.39 (inactive) in [2]; 0.129 (inactive) in experiment [3]; -0.0704 (inactive) in experiment [5]; 1.16 (inactive) in experiment [6]; 2.32 (inactive) in experiment [7]. In addition, the values for the z-score in [8] and in experiment [9] were 1.16 (inactive) and 0.236, respectively. The composite z-score in [4] was -0.543 (inactive); in experiment [10], -0.159.

In the case of `COc1ccc(C(=O)O[C@H]2CC[C@]3(C)C4=C(CCC3C2(C)C)[C@]2(C)CC[C@H]([C@H](C)CCCC(C)C)[C@@]2(C)CC4)cc1` (stereo not given in full), the z-score in experiment [1] was 1.09; in experiment [2], 1.77 (inactive); in experiment [3], 0.873 (inactive); in experiment [5] it was 0.814 (inactive); in experiment [6], -1.09 (inactive); in experiment [7], 1.25 (inactive). The z-score in experiment [8] is 1.11 (inactive); in experiment [9], 1.37. Moreover, the figures for the composite z-score in experiment [4] and in [10] were -1.74 (inactive) and -0.142, respectively.

`CC1CC/C=C\[C@H]2OC34C=CCN(c5ccc(Cl)cc5)C(=O)[C@H]3N(CCO)C(=O)[C@]4(C)C2C(=O)O1` (stereo not given in full): the z-score in experiment [1] was -0.349; in experiment [2], -0.152 (inactive); in experiment [3], -1.13 (inactive); in [5], 0.0962 (inactive); in [6], -0.245 (inactive); in [7], -0.135 (inactive). Moreover, the z-score was -0.672 (inactive) in [8] and 0.102 in [9]. The values for the composite z-score in experiment [4] and in experiment [10] were -0.0582 (inactive) and -0.0785, respectively.

Regarding `C[N+](C)(C)CCCCNC(=O)[C@H]1C[C@H]2C(=O)N[C@@H](Cc3ccccc3)C(=O)N2[C@H]1c1ccc(O)cc1`, the z-score is -1.87 in [1]; 0.606 (inactive) in [2]; -0.0345 (inactive) in [3]; 0.516 (inactive) in experiment [5]; 0.644 (inactive) in [6]; 0.783 (inactive) in experiment [7]. The z-score was 1.17 (inactive) in [8] and -0.9 in experiment [9]. Also, the composite z-score in experiment [4] was -30.9 (active); in [10], -0.355.
